Compounds with a hit are over-represented: about 7.3% of the library has one in this group of screens.
FLuc counter = firefly luciferase modulation, counter-screen for miR-21 project; hit rate 6.9% among 360,000; Potency, µM (highest dose often 57.5 µM), hits mostly inhibitors; AID 588342; P08659; purified FLuc, Km substrates, luminescence inhibition; further: nearly all actives have a fitted effect of over 55% in size
Target sequence (P08659 whole entry, looked up): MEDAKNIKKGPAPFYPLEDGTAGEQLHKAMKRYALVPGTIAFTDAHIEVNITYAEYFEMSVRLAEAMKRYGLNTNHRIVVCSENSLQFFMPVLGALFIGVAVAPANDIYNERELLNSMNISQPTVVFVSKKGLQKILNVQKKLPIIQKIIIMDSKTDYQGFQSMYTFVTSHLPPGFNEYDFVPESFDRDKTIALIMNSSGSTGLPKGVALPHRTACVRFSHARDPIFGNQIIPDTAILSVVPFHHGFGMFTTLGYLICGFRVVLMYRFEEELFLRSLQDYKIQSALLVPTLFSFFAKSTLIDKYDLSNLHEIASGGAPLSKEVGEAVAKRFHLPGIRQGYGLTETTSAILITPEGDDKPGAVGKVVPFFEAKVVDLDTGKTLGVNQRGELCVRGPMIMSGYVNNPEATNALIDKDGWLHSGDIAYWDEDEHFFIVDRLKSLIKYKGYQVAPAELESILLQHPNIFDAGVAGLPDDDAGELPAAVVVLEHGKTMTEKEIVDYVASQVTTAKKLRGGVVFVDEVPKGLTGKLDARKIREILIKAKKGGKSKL
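Purified P. pyralis luciferase, 10 nM final, with Km-level 10 uM D-luciferin and 10 uM ATP in 50 mM Tris acetate pH 7.5, 10 mM Mg acetate, 0.01% Tween-20, 0.05% BSA; 6-point qHTS titration about 60 µM downward; luminescence read.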
NPC1 prom act = NPC1 promoter activation. Huh7 NPC1 promoter luciferase reporter, 24 h. Potency, µM (highest dose often 9.22 µM), most hits filed as activators. hit rate 2.4% among 320,000; further: nearly all actives have a fitted effect of over 60% in size
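NPC1 promoter–luciferase Huh7 cells; 24 h compound; luminescence.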
uPA surface inh = blocks generation of uPA at the cell surface | cell surface uPA generation assay, qHTS | Potency, µM (top dose mostly 38.3 µM), most hits filed as inhibitors | hit rate 0.31% among 330,000; active means well fitted inhibition curve with a large enough effect; inconclusive means small, poorly fitted or top-dose-only effect; inactive means no such curve, though single readings can be large or run the other way; tested in mouse RAW 264.7 cells; further: nearly all actives have a fitted effect of over 55% in size
SMN2 splice enh = increases expression of the SMN2 splice variant. hit rate 2.8% among 210,000. Potency, µM (series often up to 46.1 µM), usual class: activators. HEK293 SMN2-luciferase splicing reporter, luminescence, 30-36 h. AID 1458; further: nearly all actives have a fitted effect of over 55% in size
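HEK293 cells carry an SMN2 minigene-luciferase reporter in which exon 7 inclusion puts luciferase in frame. Cells were seeded at 2000 cells/well, attached for 10-12 hours, then exposed to compounds for 30-36 hours at 37C before ONE-Glo luminescence.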
Rab9 promoter act = activates the Rab9 promoter | hit rate 2.8% among 320,000 | Huh7 Rab9 promoter-luciferase reporter, luminescence, 24 h | Potency, µM (series often up to 9.22 µM), actives largely listed as activators; further: nearly all actives have a fitted effect of over 60% in size
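Luminescence from Amplite-detected luciferase (10 minutes, ambient) reports Rab9 promoter activation. Before that, stable Rab9-luciferase Huh7 cells (1500/well, reduced-serum OP-MEM I plus 10% FBS) were exposed to compound for 24 hours at 37C.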
ELG1 genotoxic = induces genotoxicity in HEK293T cells with luciferase-tagged ELG1. AID 504466. Potency, µM (doses to about 46 µM), most hits filed as activators. hit rate 1.3% among 330,000. HEK293T ELG1-luciferase reporter, luminescence, 16 h; further: nearly all actives have a fitted effect of over 60% in size
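Reporter readout depends on ELG1 protein level, which increases with genetic stress. After 16 hr compound exposure at 37 °C, luciferase activity was quantified using ONE-Glo.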
Hits are given with their value; n = inactive; u = inconclusive; x = not tested or not shown; [ ] = another dose, or the depositor's remark. Unless noted, the call rests on the fitted dose curve; in most records, active means well fitted curve in the direction sought with a large enough effect; inconclusive means small, poorly fitted or top-dose-only effect, or another doubt; inactive means no such curve, though single readings can be large; an effect the other way counts as inactive or inconclusive.

SMILES	FLuc counter	NPC1 prom act	uPA surface inh	SMN2 splice enh	Rab9 promoter act	ELG1 genotoxic
O/N=C1\CCCc2c1nc(-c1ccccc1F)n2O	n	n	n	x	n	n
CN(C)c1ccc(-c2ccc3c(=O)c4ccccc4n(C)c3c2)cn1	4.8µM	2.5µM	n	x	2.2µM	16µM
Cc1ccc(N=CC=C2OC(C)(C)C(C)(C)O2)c(C)c1	7.6µM	n	n	n	n	n
Cc1cccc(Cc2nnc(CCC(=O)N(C)CCc3ccccc3)o2)c1	7.57µM	3.55µM	n	x	3.98µM	18.3µM
O=c1cc(-c2ccccc2)[nH]c2ccccc12	u	n	n	n	n	n
O=C(NCCc1ccccc1)C(=O)NC1CCCCC1	n[2.3 µM]	3.5µM	n	n	3.2µM	n
CSc1ccccc1NS(=O)(=O)c1cccc2nonc12	n	n	n	x	n	n
O=C(NN=Cc1cccc2ccccc12)C(=O)NN=Cc1cccc2ccccc12	x	x	n	x	x	x
Cc1ccc2c(cnn2C(=O)CCC(=O)N2CCCCC2C)c1 (configuration not stated)	u	n	n	x	n	n
CC(=O)Nc1ccc(NC(=O)c2ccc3c(c2)N(Cc2cccc(Cl)c2)C(=O)c2ccccc2S3=O)cc1 (configuration not stated)	n	x	x	x	x	x
CCCCCn1nc(C(=O)N2CCc3ccccc32)c2ccccc2c1=O	n	n	n	x	n	n
O=C(O)c1ccc(COc2ccc3ccccc3c2)o1	19µM	u	n	x	u	u
COc1ccccc1C(=O)NNC(=O)c1ccccc1Br	u	n	n	x	n	n
O=C1OC(c2ccc(Br)cc2)=N/C1=C\N1CCCCC1	u	2.24µM	n	12.6µM	2.51µM	14.6µM
Cc1ccccc1NC(=O)c1sc2nc(-c3cc4ccccc4oc3=O)[nH]c(=O)c2c1C	n	x	x	x	x	x
Cc1nc2nc(-c3cccnc3)[nH]n2c(=O)c1C	u	n	n	n	n	n
COc1ccc2[nH]c(C(=O)Nc3cccc(C)n3)cc2c1	1.2µM	0.63µM	n	x	0.5µM	u
Cc1nn(C)c2c1c(C(F)(F)F)cc(=O)n2C(C)C(=O)NCCC(C)C (configuration not stated)	n	x	x	x	x	x
Cc1nc(CSc2ccc(Cl)cc2)cs1	u	n	n	x	n	n
O=C1c2ccccc2NC(c2ccc(O)cc2)N1c1ccccc1 (configuration not stated)	n	n	n	x	u	n
CCOc1ccc(NC(=O)N2CCC(c3ccc(C)cc3)C2)cc1 (configuration not stated)	n	n	x	n	n	n
COc1ccccc1NC(=S)NNC(=O)c1ccccc1Br	u	n	n	5µM	u	n
Cc1ccccc1Nc1c(-c2c[nH]c3ccccc23)nc2ccc(Cl)cn12	n	x	x	n	x	x
COC(=O)N/N=C\c1ccccc1OC/C=C/c1ccccc1	17µM	u	n	x	n	u
CC1(C)Cc2c(c(N3CCOCC3)nc3sc(C(N)=O)c(N)c23)CO1	n	n	n	x	n	n
SMILES	FLuc counter	NPC1 prom act	uPA surface inh	SMN2 splice enh	Rab9 promoter act	ELG1 genotoxic
CCCCc1ccc(-c2ccc(Br)cc2O)nc1	0.85µM	1.4µM	n	u	0.79µM	1.3µM
Cc1cccc(C)c1NC(=O)c1cnn(-c2ccccc2)c1C	n	n	n	x	n	n
Nc1ccc(/C=C/C(=O)c2cccs2)cc1	1.35µM	3.98µM	n	x	3.55µM	u
CC(C)=CC(=O)Nc1nnc(-c2ccccc2)s1	u	2.2µM	n	11µM	1.4µM	2.9µM
O=C(Cn1cc(S(=O)(=O)c2ccccc2)c(=O)c2cc3c(cc21)OCO3)Nc1ccc(Cl)cc1	n	x	x	n	x	x
O=C(CN(C(=O)Cn1nnc(-c2ccc(F)cc2)n1)c1ccc(F)cc1)NC1CCCC1	n	n	n	x	n	n
CCc1nnc(NC(=O)c2cccc(OC)c2)s1	8.49µM	3.16µM	n	15.8µM	3.16µM	u
O=C(O)C1C=Cc2ccccc2N1C(=O)c1ccccc1 (configuration not stated) (tested in a mixture with another compound)	x	x	n	x	x	x
Cc1ccnc(NC(=O)c2ccc3c(c2)NC(=O)C(C)S3)c1 (configuration not stated)	1.9µM	0.708µM	u	x	0.631µM	u
O=C(O)CN1C(=O)/C(=C\c2cccc(OCc3ccccc3F)c2)SC1=S	21µM	n	n	x	n	n
COc1cc2c(cc1NCc1ccc3c(c1)OCO3)oc1ccccc12	u	n	n	22µM	n	n
O=C(c1cc(-c2cccs2)on1)N1CCN(c2ccc(F)cc2)CC1	24µM	n	x	n	n	n
Cc1csc(SCC(=O)NC(=O)NCCC(C)C)n1	n	n	n	n	n	n
CC(=O)c1cccc(NC(=O)c2noc3c2CSc2ccccc2-3)c1	n	x	x	x	x	x
CC(=O)Nc1ccc(C(=O)CSc2ncn(-c3ccccc3)n2)cc1	n	n	n	7.1µM	n	u
COc1ccc2c(c1)c(=O)oc1c(C)c(OC(C)C(=O)N[C@@H](Cc3c[nH]c4ccc(O)cc34)C(=O)O)ccc12 (some centres not stated)	12µM	n	n	x	n	n
S=c1[nH]nc(-c2ccncc2)n1/N=C/C(Cl)=C\c1ccccc1	n	3.5µM	u	11µM	3.2µM	n
CC(C)CN1CC(Br)C(=O)NC1=O (configuration not stated)	x	x	n	x	x	x
COc1ccc2c(c1[N+](=O)[O-])CCC/C2=N/OC(=O)c1cccc2ccccc12	n	n	n	n	n	n
O=C(O)COc1ccccc1/C=N/NC(=O)Cc1ccccc1	n	n	n	x	n	n
CCCCCCCCC/C(=N\O)c1ccccn1	16.9µM	u	n	n	u	u
COc1ccc(/C=C/c2nnc(NC(C)=O)s2)cc1	1.9µM	1.1µM	n	x	0.13µM	2.3µM
CNC(=O)c1sc(-c2ccc(Cl)cc2)nc1C	15.1µM	x	n	u	x	x
O=C(CSc1nnc(NC(=O)c2c(F)cccc2F)s1)NC1CCCC1	n	n	n	x	n	n
O=C(c1nc(-c2ccc(Cl)cc2)n2c1CCCCC2)N1CCN(c2ccc(F)cc2)CC1	n	x	x	x	x	x
SMILES	FLuc counter	NPC1 prom act	uPA surface inh	SMN2 splice enh	Rab9 promoter act	ELG1 genotoxic
CC(=O)c1ccc(NC(=O)c2cc(-c3ccc(C)s3)nc3ccccc23)cc1	n	x	x	n	x	x
CN1CCN(c2ccc(NC(=O)COc3cccc4ccccc34)cc2)CC1	n	n	n	x	n	n
O=C(Nc1nnc(-c2ccccc2)o1)c1cc(Cl)sc1Cl	n	n	n	u	n	n
CCOC(=O)c1csc(COc2ccc(OC)cc2)n1	u	0.45µM	n	x	0.45µM	n
O=C1C2=C(C(=O)c3ccccc31)C1O[C@](CCCCN3C(=O)c4ccccc4C3=O)(Cc3ccccc31)O2	n[11.5 µM]	n[1.84 µM]	x	x	n[1.84 µM]	x
Cc1oc(-c2ccccc2)cc1C(=O)Nc1cccc(/C=C\C(=O)O)c1	15µM	n	n	x	n	n
COc1cccc(C(=O)N/N=C/c2cn[nH]c2-c2ccc(OC)cc2OC)c1	15µM	n	n	n	n	n
c1ccc(-n2ncc3c(NCc4cccnc4)ncnc32)cc1	17µM	u	n	n	u	u
O=S(=O)(Cc1nc2ccccc2s1)c1ccccc1	12µM	2µM	n	14µM	3.2µM	4.6µM

Screening results: PubChem BioAssay, National Center for Advancing Translational Sciences (NCATS)
